Compound activity as filed in PubChem.
An excerpt weighted towards active compounds, which were near 4.1% of everything screened.
DAX1 inh-1 – DAX1 (NR0B1) inhibitors, primary screen, cell-based, HEK293, Gal4-DAX1, luciferase luminescence; 0.99% of 340,000 active; HEK293 Gal4-DAX1 luciferase reporter; AID 504766, 2011; Nuclear receptor subfamily 0 group B member 1 (Homo sapiens), P51843; inhibition, % at 6.75 µM;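 active = inhibition above the mean over all tested compounds plus 3 SD, cut at about 4.2% in these data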;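 note: inhibition shows as a rise in luminescence from relieved DAX1 repression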
Target sequence (P51843 207-470 limits assumed): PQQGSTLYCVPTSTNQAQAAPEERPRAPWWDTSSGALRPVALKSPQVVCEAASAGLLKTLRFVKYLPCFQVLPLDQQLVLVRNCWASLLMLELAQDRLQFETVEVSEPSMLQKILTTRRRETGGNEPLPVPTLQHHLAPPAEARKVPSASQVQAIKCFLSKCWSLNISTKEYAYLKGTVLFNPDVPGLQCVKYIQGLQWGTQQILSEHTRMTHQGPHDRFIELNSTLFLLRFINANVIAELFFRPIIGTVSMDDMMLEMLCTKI
hcDAF-12 act – H. contortus DAF-12 nuclear receptor activators, primary screen, cell-based, luminescence, HEK293, lit1-tk-luc reporter | HEK293 hcDAF-12 lit1-tk-luc reporter; 0% DMSO, 100% Δ7-dafachronic acid | activation, % at 6.8 µM | 1.4% of 370,000 active;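 active = activation above the mean of all tested compounds plus 3 SD, cut at about 5.5% in these data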
ssDAF12 agonist – S. stercoralis DAF-12 nuclear receptor activators, primary screen, cell-based, luminescence, HEK293, GRIP1 co-expression, lit1-tk-luc | HEK293 ssDAF-12/GRIP1 lit1-tk-luc reporter; % of 3 µM dafachronic acid response | activation, % at 6.8 µM | 1% of 370,000 active;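 active = activation above the mean over all tested compounds plus 3 SD, cut at about 0.9% in these data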
hgDAF12 agonist – H. glycines DAF-12 receptor agonists, primary screen, cell-based, luminescence, HEK293, GAL4 fusion, UAS-luciferase; Nuclear hormone receptor DAF-12 (Heterodera glycines), GAL4 fusion; HEK293 GAL4-hgDAF12 UAS-luciferase reporter, agonist luminescence; normalized to butyrate control; AID 687014, 2013; 1.8% of 370,000 active; activation, % at 6.8 µM;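 active = activation above a cutoff set at the mean of all screened compounds plus 3 SD, cut at about 10% in these data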
DAX1 inh-2 – DAX1 (NR0B1) inhibitors on StAR promoter, primary screen, cell-based, luminescence, SF-1 (NR5A1), full-length DAX-1; HEK293T StAR-luciferase reporter, SF-1/DAX-1 repression relief; inhibition, % at 6.8 µM; 1.1% of 370,000 active;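 active = inhibition above the mean over all tested compounds plus 3 SD, cut at about 3.6% in these data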;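 note: higher inhibition means more luminescence from relief of DAX-1 repression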
Each line names hits and unclear results; the compound was inactive in the other large screens.

CN(Cc1c(F)cccc1Cl)C(=O)CCc1c[nH]c2ccccc12	DAX1 inh-1 6.2
Fc1cccc(F)c1Cn1ccc2ccc(-c3ccc4ccn(Cc5c(F)cccc5F)c4c3)cc21	none (no result: DAX1 inh-1)
CCOc1cc(Br)cc(C(c2c(C(=O)O)[nH]c3ccccc23)c2c(C(=O)O)[nH]c3ccccc23)c1O	none
COC(=O)C(C)N1C(=O)S/C(=C\c2cc(C)n(-c3ccccn3)c2C)C1=O (stereo not drawn)	hgDAF12 agonist 11
CC1(C(=O)NS(=O)(=O)C2CC2)CCCN(C(=O)c2cc3ccccc3s2)C1 (stereo not drawn)	none (no result: DAX1 inh-1)
Cc1n[nH]c(=O)c2c(NC(=O)CSc3nn(-c4ccccc4)c(=S)s3)oc(C)c12	ssDAF12 agonist 1.1
Cc1ncc(S(=O)(=O)c2ccccc2)c(-c2ccccc2)n1	none
c1ccc(-c2ncc(CSc3nncn3-c3ccccc3)s2)cc1	none
COc1ccc(C2CC(=O)C(c3ccc(Cl)cc3)=CN2Cc2ccccc2)cc1 (stereo not drawn)	none (no result: DAX1 inh-1)
O=C(N/N=C\c1ccc(Cl)cc1)c1sccc1-n1cccc1	none
Nc1ncnc2c1ncn2[C@@H]1O[C@H](C(=O)N[C@@H](CCc2ccccc2)C(=O)O)[C@@H](O)[C@H]1O	none (no result: DAX1 inh-1)
COc1ccc(OCCN2C(=O)c3ccccc3C2=O)cc1	none
CCOC(=O)[C@]12CCCCC/C=C\1N(CCc1ccc(Cl)cc1)C(=O)[C@H]2CC(=O)NCCCCc1ccccc1	none (no result: DAX1 inh-1)
Cc1cccnc1NC(=O)C1COc2ccccc2O1 (stereo not drawn)	ssDAF12 agonist 1.4
Cc1cc(C)cc(NC2=CC(=O)CC(c3ccco3)C2)c1 (stereo not drawn)	none
O=C(c1cc(-c2ccc(Cl)c(Cl)c2)on1)N1CCCCCC1	none
C/C(=C\C(=O)c1cccnc1)Nc1ccc(O)cc1	none
C/C(=N\NC(=O)c1cccc(O)c1)c1cccc(NC(=O)c2ccc(F)cc2)c1	DAX1 inh-2 4.3
CCOc1cc2c3c(c1)C1(Nc4ccccc4S1)C(=O)N3C(C)(C)CC2C (stereo not drawn)	none
CC(C)[C@H](NC(=O)[C@H](Cc1ccccc1)NC(=O)OC(C)(C)C)C(=O)N1CCC2CCN(S(=O)(=O)c3ccccc3)CC21 (stereo partly drawn)	none (no result: DAX1 inh-1)
CCN(CC)CCn1c2c(c(SCC(=O)Nc3ccc(F)c(F)c3)nc1=O)CCC2	none
Cc1cc(C)c2c(CN3CCC(C)CC3)cc(=O)oc2c1C	DAX1 inh-1 4.8
CS(=O)(=O)Nc1cccc(-c2cnc3ccccc3n2)c1	DAX1 inh-1 4.3
CCn1c(SCC(=O)Nc2ccc(C(C)=O)cc2)nc2nc3c(cc2c1=O)COC(C)(C)C3	none
CN(C)CCCNc1nc(-c2ccccc2)nc2ccccc12	none
O=C(COc1ccccc1)Nc1ccc(-c2nnc(-c3ccco3)o2)cc1	hcDAF-12 act 6.3
c1ccc(-c2csc3ncn4nnnc4c23)cc1	ssDAF12 agonist 1.0
CCn1cnc2cc(NCc3ccc(Br)cc3)ccc21	none (no result: DAX1 inh-1)
CN(C)S(=O)(=O)c1ccc(C(=O)Nc2ccc(Cl)cc2)cc1	none
CC(C)(C)c1ccc(C#C[C@@H]2C=C[C@H](O)[C@@H](COC(=O)Nc3ccccc3)O2)cc1	hcDAF-12 act 5.8, ssDAF12 agonist 1.9 (no result: DAX1 inh-1)
CSCCC(c1nc2ccccc2[nH]1)n1c(/C=C/c2ccc(F)c(F)c2)nc2ccccc21 (stereo not drawn)	ssDAF12 agonist 0.9 (no result: DAX1 inh-1)
CCO[C@H]1C[C@@H](c2ccc(CC)cc2)N(S(=O)(=O)c2ccc(C)cc2)C2CC(c3ccc(CC)cc3)N(S(=O)(=O)c3ccc(C)cc3)CC21 (stereo partly drawn)	none (no result: DAX1 inh-1)
O=C(Nc1ccccc1)c1ccc(-c2ccc([N+](=O)[O-])cc2)o1	none
CCSCc1nnc(SCC(=O)Nc2ccc(F)cc2)n1CC	none
CC1(C)C2CCC1(C)C(OC(=O)CNc1ccccc1)C2 (stereo not drawn)	none
c1ccc(C(c2ccccc2)c2ccn[nH]2)cc1	none
O=C(N[C@H](C(=O)O)c1ccccc1)C1CCC(Cn2cnc3ccccc3c2=O)CC1 (stereo partly drawn)	DAX1 inh-1 4.6
C/C(=C\C(=O)c1ccccc1)Nc1ccc(O)cc1	ssDAF12 agonist 1.1
COC(=O)[C@]12C[C@H](CC(=O)N3CCN(C(=O)c4ccco4)CC3)C(=O)N(CCc3ccc(OC)c(OC)c3)C1=C[C@H](COCc1ccccc1)O[C@@H]2C	none (no result: DAX1 inh-1)
Nc1[nH]c(N=NC(=O)c2ccccc2O)c2ccccc12	hgDAF12 agonist 12.5
CC(NC(=O)NC12CC3CC(CC(C3)C1)C2)C1CCCO1 (stereo not drawn)	DAX1 inh-1 7.2
Cc1ccccc1-c1cccc(CN2CCN(C)C(CCO)C2)c1 (stereo not drawn)	DAX1 inh-1 4.6
COc1ccc(-c2cc(-c3nnc(SCC(=O)Nc4ccc(-c5nc6ccc(C)cc6s5)cc4)n3N)[nH]n2)cc1	hgDAF12 agonist 12.9 (no result: DAX1 inh-1)
CCc1ccc(NC(=O)C(=O)N/N=C(\C)CC(=O)Nc2ccc(OC)cc2)cc1	none
Cc1c(C(=O)Nc2ccccc2N2CCN(C)CC2)oc2ccc(F)cc12	ssDAF12 agonist 1.0
O=C(O)CC(C(=O)O)n1nc(-c2ccccc2)cc1-c1ccccc1 (stereo not drawn)	hcDAF-12 act 5.8
CCc1ccc(CNC(=O)C(=O)NCC2CCCO2)cc1 (stereo not drawn)	none
Cc1ccccc1CS(=O)(=O)CC(O)CN1CCCC1=O (stereo not drawn)	none
Cc1ccc(NC(=O)Cn2nnc(-c3ccccc3F)n2)cc1C	none (no result: DAX1 inh-1)
Cn1c(SCC(=O)CC(=O)Nc2ccccc2)nnc1-c1ccc(O)cc1	none
Cc1cc2nc(NC(=O)C3(C)CCN(C)C3)[nH]c2cc1C (stereo not drawn)	none (no result: DAX1 inh-1)
Cc1nc(N2CCOCC2)nc(N2CCCCC2C)c1[N+](=O)[O-] (stereo not drawn)	DAX1 inh-1 5.5
CCCC(=O)Oc1ccc(-c2nccc(C(OC)OC)n2)cc1	DAX1 inh-1 4.3
Cc1cnc(NC(=O)CCN2C(=O)C3CCCCC3C2=O)s1 (stereo not drawn)	DAX1 inh-1 6.7
Nc1nc2n[nH]nc2c(=O)[nH]1	ssDAF12 agonist 1.5
CCCS(=O)(=O)NC(=O)C1(C)CCN(C(=O)c2ccnc(Cl)c2)C1 (stereo not drawn)	none (no result: DAX1 inh-1)
CCc1noc(C)c1C(=O)NCCc1ccc(F)cc1	none
Cc1ccc(NC(=O)c2sc3nc(CCl)[nH]c(=O)c3c2C)c(C)c1	DAX1 inh-2 3.7
COC(=O)N1C[C@H](OCc2cn(-c3cc(Cl)cc(Cl)c3)nn2)[C@H](OCc2cn(-c3cc(Cl)cc(Cl)c3)nn2)C[C@@H]1c1ccccc1Br	none (no result: DAX1 inh-1)
CCn1cc(C(=O)NCCCN2CCC(C)CC2)c(=O)c2cc(S(=O)(=O)N3CCOCC3)ccc21	DAX1 inh-2 3.7
COc1ccc(C2=Cc3ccc(OC(C)=O)cc3OC2)cc1	DAX1 inh-1 5.5
